Pf growth 96h: Primary qHTS for delayed death inhibitors of the malarial parasite plastid, 96 hour incubation; 320,000 tested, 6.9% active; Potency, µM (top dose mostly 28.7 µM), for inactives: at the highest dose activity change, negative = inhibition, most hits filed as inhibitors; P. falciparum luciferase reporter growth, 96 h; further: on the % scale 0 is the no-effect control and ±100 the full control effect
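Parasite growth measured via integrated firefly luciferase reporter in P. falciparum. Infected erythrocytes at 2% hematocrit, 0.05% parasitemia final were treated 96 hours at 37 C under 5% CO2, and luminescence was read.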
NS1 function inh: qHTS Assay for Inhibitors of Influenza NS1 Protein Function. Potency, µM (titrated, usually from 46.1 µM), for inactives: top-dose activity, positive = more growth. 270,000 tested, 0.4% active. AID 2326, 2010; calls by dose curve; further: actives are rising curves; nearly all actives have a fitted effect of over 50% in size
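Read-out: OD600 growth recovery of NS1-expressing budding yeast. Cells grown overnight at 30C in -URA glucose medium, washed, resuspended and diluted 1:100 in 2% galactose assay medium, pH 6.0. Same strain lacking NS1 served as positive control.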
Pf growth 48h: Primary qHTS for delayed death inhibitors of the malarial parasite plastid, 48 hour incubation; AID 504832, 2011; P. falciparum luciferase growth in erythrocytes, 48 h; 310,000 tested, 5.9% active; Potency, µM (doses to about 28.7 µM), inactives show at the highest dose activity change, negative = inhibition, actives largely listed as inhibitors; further: on the % scale 0 is the no-effect control and ±100 the full control effect
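Compounds are pin-transferred into medium, infected erythrocytes (2% hematocrit, 0.1% parasitemia final) are added, and plates sit one parasite generation at 37 C in 5% CO2. Detection reagent is then added and luminescence measured.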
VACV mCherry inh: qHTS for Stage-Specific Inhibitors of Vaccinia Orthopoxvirus: mCherry Reporter Primary qHTS | Vaccinia virus mCherry reporter infection, fluorescence | Potency, µM (titrated, usually from 36.5 µM), for inactives: at the highest dose activity change, negative = inhibition, most hits filed as inhibitors | 310,000 tested, 0.63% active; calls by dose curve; tested in A549 cells; further: on the % scale 0 is the no-effect control and ±100 the full control effect; nearly all actives have a fitted effect of over 35% in size
HCV inh: qHTS Assay for Inhibitors of Hepatitis C Virus (HCV); Potency, µM (highest dose often 41.8 µM), for inactives: at the top dose activity change, negative = inhibition, actives largely listed as inhibitors; 340,000 tested, 3.4% active; Huh7.5.1 HCVcc-Cre infection, luciferase reporter, 44 h; further: on the % scale 0 is the no-effect control and ±100 the full control effect
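Compounds are dispensed onto cells plated 4 h earlier at 1,000 per well, with HCVcc-Cre virus (about 0.5 moi) added next. Following 44 h of culture, luminescent signal is measured for 15 sec after 15 min with substrate at room temperature.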
Vaccinia Venus: qHTS for Stage-Specific Inhibitors of Vaccinia Orthopoxvirus: Venus Reporter Primary qHTS | Vaccinia virus Venus reporter expression, fluorescence | Potency, µM (top dose mostly 36.5 µM), for inactives: at the highest dose activity change, negative = inhibition, most hits filed as inhibitors | 330,000 tested, 0.46% active; calls by dose curve; tested in A549 cells; further: on the % scale 0 is the no-effect control and ±100 the full control effect; nearly all actives have a fitted effect of over 30% in size
Numbers without * were called inactive; i = inactive; ? = inconclusive; / = no result shown; [ ] = dose if it differs, or a comment. Hits are enriched below; roughly 11% of the tested compounds scored in any of these assays. Unless noted, the call rests on the fitted dose curve; in most records, active means well fitted inhibition curve with a large enough effect; inconclusive means small, poorly fitted or top-dose-only effect, or another doubt; inactive means no such curve, though single readings can be large or run the other way. Potency means the concentration at half of the fitted maximal effect.

SMILES	Pf growth 96h	NS1 function inh	Pf growth 48h	VACV mCherry inh	HCV inh	Vaccinia Venus
CC1CC(NC(=O)c2cc3c(=O)n4ccccc4nc3n2C)CC(C)(C)C1 (stereo not drawn)	0.1%	-11.1%	11.7µM*	-5.1%	?	-19.9%
Cn1c(Cn2c(=O)sc3ccccc32)nnc1SCc1cccc(F)c1	4.2%	-4.8%	-5.2%	-7.2%	0.2%	0.0%
COc1ccc(S(=O)(=O)N2CCN(C(=S)NC3CCCCC3)CC2)cc1	6.0%	3.6%	0.928µM*	i	8.5%	-7.3%
O=C(N/N=C/c1ccccn1)c1cc(-c2ccc(Cl)cc2)nc2ccccc12	9.28µM*	-15.3%	9.28µM*	-14.3%	35.3%	-11.3%
C[C@@]12CCC=C[C@H]1[C@H](c1ccc(C(F)(F)F)cc1)N(Cc1ccccc1)C2=O	10.4µM*	-56.0%	?	-5.3%	-10.5%	-13.7%
COc1ccc(NC(=O)CCc2nnc3n(Cc4ccc(C)cc4)c(=O)c4ccccc4n23)cc1	/	/	/	-14.0%	/	-10.6%
COc1cc(/C=C2/C(=N)N3N=C(C)SC3=NC2=O)ccc1OS(=O)(=O)c1ccc(C)cc1	2.7%	12.0%	6.9%	-21.7%	2.6%	12.6%
COc1ccccc1N1CCN(C(=O)CN2C(=O)COc3ccc(S(=O)(=O)N4CCCCCC4)cc32)CC1	/	/	/	-19.5%	/	-10.9%
Cc1c(Cl)cccc1NC(=O)CN1CCN(CCN=CC2=C(O)CC(c3ccccc3)CC2=O)CC1 (stereo not drawn)	?	/	0.0%	-9.6%	-29.1%	-4.6%
O=C(OCc1cccc(Cl)c1)c1cc([N+](=O)[O-])ccc1N1CCOCC1	11.7µM*	/	?	?	10µM*	?
CC1=CC(C)(C)N2C(=O)C3(C(C#N)=C(N)Oc4cc(C)oc(=O)c43)c3cc(C)cc1c32 (stereo not drawn)	/	/	/	/	-26.7%	/
O=C1CCCC2=C1Sc1ccc(Cl)cc1N2	-17.6%	-41.8%	0.0%	/	11.2µM*	/
CN1/C(=C\C(=O)Nc2ccc(Br)cc2)C(C)(C)c2ccccc21	23.5%	-19.7%	-4.6%	-3.6%	-32.6%	-19.7%
O=c1c2ccccc2nc(/C=C/c2ccccc2)n1CCc1ccccc1	4.65µM*	1.1%	?	i	0.4%	-4.7%
COc1cccc(C(=O)Nc2cc(NC(=O)c3cccs3)ccc2C)c1OC	26.3%	-41.3%	18.9%	/	10µM*	/
CCOc1ccc(/C=N/n2c(C3CCCCC3)n[nH]c2=S)cc1	?	-0.8%	?	/	11.2µM*	/
CCC(=O)N1CCc2cc(S(=O)(=O)CCC(=O)N3CCN(c4ccc(F)cc4)CC3)ccc21	1.04µM*	0.6%	-19.4%	/	-9.2%	/
CN(C(=O)c1ccccc1C(=O)OCC(=O)c1ccccc1)c1ccccc1	11.7µM*	/	?	/	0.7%	/
COc1ccc(S(=O)(=O)N2CCCCC2)cc1NC(=O)Cc1sc(C)nc1-c1ccc(F)cc1	?	/	11.7µM*	-1.5%	?	-13.6%
CC1(C)CC(=O)C2=C(C1)OC(N)=C(C#N)C2c1cn(-c2ccccc2)nc1-c1ccc(F)cc1 (stereo not drawn)	?	3.1%	50.1%	/	?	/
COc1ccccc1C(=O)NNC(=O)c1ccccc1	-5.7%	-10.5%	102.0%	/	1.4%	/
Cc1sc(NC(=O)CN(C)C2CCCCC2)nc1-c1ccc2c(c1)CCN2S(=O)(=O)c1ccccc1	2.94µM*	23.7%	/	/	/	/
O=C1c2ccccc2C(=O)c2c1ccc1c(=O)n(-c3ccccc3)[nH]c21	19.0%	2.9%	1.1%	-11.2%	?	-2.2%
O=C(CNC(=O)c1cccs1)c1ccc(F)cc1	19.4%	7.6%	142.8%	-16.8%	-2.5%	-2.6%
CCOc1ccc(NC(=O)c2cn(-c3ccc(OCC)cc3)c(=O)c3cc(OC)c(OC)cc23)cc1	3.29µM*	26.9%	?	/	-21.4%	/
SMILES	Pf growth 96h	NS1 function inh	Pf growth 48h	VACV mCherry inh	HCV inh	Vaccinia Venus
CC(=O)c1cccc(NC(=O)c2cccc(S(=O)(=O)N3CCOCC3)c2)c1	13.0%	-4.0%	-24.1%	-11.1%	-15.0%	-11.5%
CC(CNC(=O)CCC(=O)N1CCOc2ccc(Cl)cc21)c1ccccc1 (stereo not drawn)	13.1µM*	-12.0%	?	-15.0%	-5.2%	?
O=C(Cc1ccc(S(=O)(=O)N2CCOCC2)s1)Nc1nc2c(s1)CCCC2	9.28µM*	23.2%	?	/	?	-3.3%
COc1cc(OC)c(C(=O)O/N=C(\N)c2ccc(C)cc2)cc1OC	79.5%	-1.8%	?	i	11.2µM*	-21.7%
CNc1cc(-c2ccc(C(=O)OC)cc2)ncn1	/	/	/	-10.7%	/	-5.9%
N#Cc1ccccc1S(=O)(=O)N1CCN(c2nc(-c3ccccc3)nc3ccccc23)CC1	/	/	/	?	/	-15.8%
COCCN(C(=S)Nc1ccc(OC)c(Cl)c1)C1CCN(C(C)C)CC1	?	/	9.7%	-7.6%	?	-13.8%
COc1cc2ccccc2cc1C(=O)Nc1cc(C)ccn1	14.1%	-28.0%	69.6%	-10.1%	12.6µM*	-10.2%
O=C(COc1cc(F)ccc1[N+](=O)[O-])Nc1cc(S(=O)(=O)N2CCCC2)ccc1Cl	?	/	1.8%	i	14.1µM*	-12.7%
O=C(O)c1ccc(CSc2nnc(-c3ccccc3)n2-c2ccccc2)cc1	5.6%	-1.0%	-5.2%	-11.5%	9.4%	1.8%
Cc1ccc2cc(CCNC(=O)c3cccc([N+](=O)[O-])c3)c(=O)[nH]c2c1C	?	2.4%	-0.6%	-16.9%	23.2%	-7.7%
Cc1ccc(Sc2cnc(N)nc2C)cc1	18.0%	/	-25.5%	-10.9%	0.6%	-4.9%
COc1ccc(N2CCN(Cc3cc(=O)oc4cc5c(cc34)CCCC5)CC2)cc1	-19.7%	?	-29.3%	/	-9.1%	-2.6%
COc1ccc(C)cc1S(=O)(=O)N1c2ccc(C)cc2C2CN(C)CCC21 (stereo not drawn)	10.4µM*	/	?	?	?	-8.0%
C=CCn1c(O)c(N=NC(=S)Nc2ccc(OC)cc2)c2ccccc21	0.0%	8.2%	10.4µM*	-28.8%	?	-29.9%
CC(C)Cn1c(CN2CCN(C(=O)c3ccco3)CC2)nc2c1c(=O)n(C)c(=O)n2C	69.0%	/	4.5%	i	11.6%	1.6%
CNC(=S)N1N=C(c2ccc(OC)cc2)CC1c1ccc(Cl)cc1Cl (stereo not drawn)	5.86µM*	12.5%	11.7µM*	i	2.9%	-18.0%
COc1ccc(-c2sc3cc(OC)c(OC)cc3c2C#CCO)cc1	/	/	/	-20.4%	1µM*	?
